Compound activity from PubChem BioAssay.
IMPase Li cell: membrane-permeable IMPase blocker, potentiated with lithium | CHO-M1 cells, IP1 TR-FRET (IP-One), carbachol + lithium | AID 1457 | Potency, µM (top dose mostly 59.4 µM), for inactives: at the highest dose activity, negative = IMPase inhibition, actives largely listed as inhibitors | actives 0.35% (n = 210,000);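 further: IP1 builds up when IMPase is blocked and the TR-FRET signal falls; potency means the concentration at half of the fitted maximal effect; plate controls were basal vehicle for no effect and high inhibitor control for full effect; nearly all actives have a fitted effect of over 50% in size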
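Test compounds were applied to CHO-M1 cells previously cultured for 16–30 h at 2000 per well. A small lithium amount accompanied them; after 30 min at 37C, IP1 was quantified by TR-FRET.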
PNC inhibitor: inhibitors of perinucleolar compartment assembly. activity change (PNC), negative = inhibition, % at 10 µM. actives 3.1% (n = 140,000). PC3M PTB-GFP, PNC prevalence imaging, 16 h; stronger effect = lower value;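 active means readout at or below -70, meaning at least 70% loss of cells showing the perinucleolar compartment, a nuclear body marking cancer cells; inconclusive means readout between -30 and a set limit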;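 further: plate controls were DMSO wells for no effect and camptothecin positive control wells for full effect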
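Read-out is percentage of cells bearing a perinucleolar compartment, from automated 20x imaging of fixed, Hoechst-stained PC3M PTB-GFP cells. Cells were seeded 4 h, then exposed 16 h to compound (23 nl of library stock) in duplicate plates.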
IMPase inh: cell-permeable inhibitors of inositol monophosphatase (IMPase). CHO-M1 cells, IP1 accumulation, HTRF TR-FRET ratio. P97697. 120,000 tested, under 10 active. inhibition (IP1 accumulation), % at 46.1 µM. AID 901; active means well fitted curve in the direction sought with a large enough effect in the signal ratio, not every such curve was filed as active; inconclusive means small, poorly fitted or top-dose-only effect, or a change in a side signal; inactive means no such curve, though single readings can be large or run the other way; the % refers to the signal ratio;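 further: cells stimulated with carbachol in lithium chloride buffer; plate controls were DMSO basal wells for no effect and reference inhibitor wells for full effect; higher means more IMPase inhibition seen as more IP1 and lower FRET ratio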
Target sequence (P97697 whole entry, looked up): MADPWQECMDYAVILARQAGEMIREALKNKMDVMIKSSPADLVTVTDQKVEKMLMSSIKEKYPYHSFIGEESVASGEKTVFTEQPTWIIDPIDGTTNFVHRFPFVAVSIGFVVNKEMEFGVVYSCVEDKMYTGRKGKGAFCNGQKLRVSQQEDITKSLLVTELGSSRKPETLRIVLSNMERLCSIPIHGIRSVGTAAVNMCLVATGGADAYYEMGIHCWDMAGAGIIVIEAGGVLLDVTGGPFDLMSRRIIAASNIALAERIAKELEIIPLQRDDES
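The IP-One HTRF competitive assay in carbachol-stimulated CHO-M1 cells quantifies cellular IP1. Compounds spanned up to 46 uM final, and activity is expressed as AC50 from concentration-response fits of the ratio and donor data.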
HPGD inh: inhibitors of human 15-hydroxyprostaglandin dehydrogenase (HPGD); actives 4.3% (n = 150,000); purified HPGD, NADH fluorescence kinetic, PGE2 substrate; AID 894; Potency, µM, inactives show at the highest dose activity change, negative = inhibition, most hits filed as inhibitors; active means well fitted inhibition curve with a large enough effect, not every such curve was filed as active; inconclusive means small, poorly fitted or top-dose-only effect, or another doubt; inactive means no such curve, though single readings can be large or run the other way; further: potency means the concentration at half of the fitted maximal effect
Target sequence (P15428 whole entry, looked up): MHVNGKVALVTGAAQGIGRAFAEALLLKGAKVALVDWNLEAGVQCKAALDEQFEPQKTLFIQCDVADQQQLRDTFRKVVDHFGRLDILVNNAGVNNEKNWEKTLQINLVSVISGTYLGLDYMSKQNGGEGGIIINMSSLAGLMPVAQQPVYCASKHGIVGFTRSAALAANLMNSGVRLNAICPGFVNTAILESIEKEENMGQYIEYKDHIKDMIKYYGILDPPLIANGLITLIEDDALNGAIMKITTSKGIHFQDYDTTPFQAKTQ
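NADH formation kinetics: reaction with 30 uM PGE2 and 1 mM NAD+ (final), 20 nM enzyme, Tris-HCl pH 8 with Tween 20, after 15 min compound preincubation at room temperature. Fluorescence change, last versus first of five reads.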
ALOX12 inhib: inhibitors of human 12-lipoxygenase (ALOX12) | purified 12-hLO, xylenol orange hydroperoxide absorbance | AID 1452 | actives 0.12% (n = 150,000) | P18054 | Potency, µM (highest dose often 57.1 µM), inactives show top-dose activity change, negative = inhibition, hits mostly inhibitors; further: potency means the concentration at half of the fitted maximal effect; nearly all actives have a fitted effect of over 55% in size
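Xylenol orange chromogenic assay: hydroperoxide from 12hLO oxidises Fe(II), giving red-shifted Fe(III)-XO absorbance. Conditions: 150 nM enzyme, 40 uM arachidonic acid, 25 mM Hepes pH 7.0, 0.01% Triton X-100, 30 min, room temperature.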
ALOX15B inhib: 15-hLO-2 (ALOX15B) enzyme inhibition. O15296. purified 15hLO-2, xylenol orange hydroperoxide absorbance. Potency, µM (series often up to 57.1 µM), without a hit: at the highest dose activity change, negative = inhibition, most hits filed as inhibitors. actives 0.56% (n = 110,000). AID 881; further: potency means the concentration at half of the fitted maximal effect; nearly all actives have a fitted effect of over 60% in size
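Purified human 15hLO-2 (50 nM) preincubated 15 min with compound, then 45 uM arachidonic acid for 90 min at RT in 25 mM Hepes pH 7.5, 0.01% Triton X-100. Hydroperoxide detected by Fe-xylenol orange; 573/405 nm absorbance ratio.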
The depositor's hits bear a star; ? = inconclusive; nt = not tested or not shown; [ ] = another dose, or the depositor's remark. The list is not random: actives were taken first. Their share in the collection is about 5.3%. Unless noted, the call rests on the fitted dose curve; in most records, active means well fitted curve in the direction sought with a large enough effect; inconclusive means small, poorly fitted or top-dose-only effect, or another doubt; inactive means no such curve, though single readings can be large; an effect the other way counts as inactive or inconclusive. Unless noted, on the % scale 0 is the no-effect control and ±100 the full control effect.

SMILES	IMPase Li cell	PNC inhibitor	IMPase inh	HPGD inh	ALOX12 inhib	ALOX15B inhib
C=CCc1c(C)[nH]c(=S)c(C#N)c1C	-22.5%[38.3 µM]	28.0	-7.0	3.98µM*	-23.6%	12.6µM*
O=C(c1ccc2c(c1)OCO2)N1CCC2(CC1)OCCO2	21.2%[38.3 µM]	-7.9	-6.4	25.1µM*	1.8%	-7.7%
CC(=O)OCC1=C(C(=O)[O-])N2C(=O)[C@@H](NC(=O)CCC[C@@H](N)C(=O)[O-])[C@@H]2SC1.[Zn+2]	nt	nt	5.8	nt	-4.9%	-10.3%
CCOC(=O)N(c1ccccc1)P1(=S)OCCO1	5.8%[38.3 µM]	21.3	7.9	?	-5.9%	1.7%
O=C(O)[C@@H](Br)[C@H](Br)C(=O)O	-2.4%	nt	nt	-4.2%	0.9%[11.4 µM]	-6.5%[11.4 µM]
CN(C)CCCc1cccnc1	2.8%	nt	nt	-7.1%	-6.4%[11.4 µM]	-8.3%[11.4 µM]
CCn1cc(C(=O)N2CCCCC2)c2ccccc21	4.6%	nt	nt	nt	nt	nt
CCCC[N+](=O)[O-]	8.3%	nt	nt	-5.5%	2.8%	-16.8%
C[C@H](Br)CN(C[C@H](C)Br)c1ccc2c(c1)Cc1ccccc1-2	7.0%	nt	nt	-17.2%	-11.0%[11.4 µM]	-5.7%[11.4 µM]
COc1c(C(C)(C)C)cc([N+](=O)[O-])c(C)c1[N+](=O)[O-]	22.0%	nt	nt	-7.7%	-1.6%	0.2%
Cc1nc2ccccc2cc1C[N+]12CN3CN(CN(C3)C1)C2	-6.7%	nt	nt	-1.3%	-17.3%[11.4 µM]	-19.6%[11.4 µM]
CCCN1CCC[C@H](c2cccc(C#N)c2)C1	nt	nt	11.5	nt	3.6%	5.7%
O=C1C(Cl)=C(Cl)C(=O)C(Cl)=C1Cl	111.7%	nt	nt	0.891µM*	?	?
COC(=O)CSC1=NP(=S)(SCC(=O)OC)N2CCCC2=C1C#N (configuration not stated)	6.4%[38.3 µM]	-126.5*	-4.8	-2.3%	-8.6%	-9.0%
c1cncc(CNc2cc(-c3ccc4c(c3)OCO4)ncn2)c1	7.6%	nt	nt	?	-24.6%	18.6%
COc1ccc(CCN(C)Cc2ccncc2)cc1OC	9.9%[38.3 µM]	-91.5*	3.6	-7.5%	-8.2%	-12.8%
O=C(c1ccc2c(c1)ncn2-c1ccc(F)cc1F)N1CCC2(CC1)OCCO2	4.8%	nt	nt	nt	nt	nt
CCCc1cc2c(n1Cc1cccc(Cl)c1)C(C)C1CN(C(=O)c3ccccc3)C(C)(C(=O)OC)C21 (configuration not stated)	5.8%	nt	nt	?	-16.6%	-7.2%
C[C@@H]1O[C@@H](O[C@H]2C[C@@H](O)[C@]3(CO)[C@H]4[C@H](O)C[C@]5(C)[C@@H](C6=CC(=O)OC6)CC[C@]5(O)[C@@H]4CC[C@]3(O)C2)[C@H](O)[C@H](O)[C@H]1O	nt	-114.6*	nt	-10.0%	3.2%	nt
COP(=O)(OC)c1nc(-c2cccc3ccccc23)oc1NCCc1ccccc1	-4.6%	-91.4*	nt	?	-5.4%	nt
CC1=CC(=O)NP(=O)(Oc2ccc3ccccc3c2)N1 (configuration not stated)	-3.3%[38.3 µM]	51.5	6.0	35.5µM*	-5.7%	-18.7%
CC(C)CC(=O)C[C@H](O)C(Cl)(Cl)Cl	6.8%	nt	nt	-11.8%	-1.4%[11.4 µM]	-1.2%[11.4 µM]
COC(=O)N(c1ccccc1)P1(=S)OCCO1	0.0%[38.3 µM]	?	-1.1	8.91µM*	-1.3%	27.6%
Cn1c(=O)c2[nH]cnc2n(C)c1=O.[CH2-][C@H](Cc1cccc2cc(C(=O)O)c(=O)oc12)OC.[Hg].[OH-]	2.8%	nt	nt	3.98µM*	0.7%[11.4 µM]	-27.2%[11.4 µM]
O=[As](O)(O)c1ccc2nc3cc([As](=O)(O)O)ccc3nc2c1	-2.2%	nt	nt	-6.2%	4.3%[11.4 µM]	-6.3%[11.4 µM]
CC1=C(C(=O)OC(C)C)[C@]2(C(=O)N(CC(N)=O)c3ccccc32)C(C#N)=C(N)O1	-0.6%	-100.0*	-4.0	-8.0%	-4.1%	nt
O=P(O)(O)c1ccccc1 (tested in a mixture with another compound)	?	nt	nt	-7.4%	0.8%[11.4 µM]	-1.5%[11.4 µM]
